Screen size: about 48,000 compounds; about 13,000 (27%) showed an effect of 50% or more. Some of the results follow.
test system: Wolbachia pipientis; assay: Anti-Wolbachia Cell-Based Screen; type: functional; design: scale not given: in the data most compounds retested in dose-response had high values; conditions: 5 µM

| SMILES | Percent Effect |
| --- | --- |
| CC(NC(=O)C1CC1)c1cc(O)nc(-c2cccnc2)n1 (stereo not drawn) | 92.57% |
| COc1ccc2c(c1)OCC(CNc1cc(N)nc(SC)n1)C2 (stereo not drawn) | 101.5% |
| Cc1nc(CNc2nc(-c3ccco3)nc3c2CCNCC3)n[nH]1 | 7.543% |
| CN1CCCC(C(=O)N2CCC(Oc3ncccn3)CC2)C1 (stereo not drawn) | 16.76% |
| c1ccc2oc(CN3CCCCC3Cn3cncn3)nc2c1 (stereo not drawn) | 109.3% |
| CCC(CO)N(Cc1cccnc1)Cc1ccc(-c2ccn[nH]2)s1 (stereo not drawn) | 4.35% |
| CCOC(=O)CSc1ccc(-c2nc(CC)no2)cn1 | -9.081% |
| Cc1cc(N2CCC(n3cc(CN4CCNCC4)nn3)CC2)ccn1 | -4.274% |
| N#Cc1cccnc1N1CCCC(CO)(Cc2ccccc2F)C1 (stereo not drawn) | 12.54% |
| CC(C)C(NCc1ccc(Cn2cncn2)cc1)c1ccc(F)cn1 (stereo not drawn) | 90.96% |
| CS(=O)(=O)N1CCCC(C(=O)Nc2cnn(Cc3ccc(Cl)cc3)c2)C1 (stereo not drawn) | 106.8% |
| c1ccn2c(C3CCCN(c4ncnc5c4CCNC5)C3)nnc2c1 (stereo not drawn) | -4.904% |
| CC(=O)Nc1ccc2nn(C(C)C)cc2c1 | 3.305% |
| CCOCCn1c(=O)n(Cc2ccccc2F)c2cc(C(=O)O)cnc21 | -1.705% |
| CC(C)(N)c1cn(C2CCN(c3ncccc3Cl)CC2)nn1 | -9.362% |
| Cc1ccoc1C(=O)N1C[C@@H]2COC[C@]2(CNS(C)(=O)=O)C1 | 15.9% |
| COc1ncccc1CNC(=O)c1csc(Br)c1 | -3.895% |
| CN1CCN(C[C@@H]2OC[C@H]3CN(Cc4ccsc4)CC[C@H]32)CC1.O=C(O)C(F)(F)F.O=C(O)C(F)(F)F.O=C(O)C(F)(F)F | -2.359% |
| Cc1nc(CN2CCC(C(=O)N(C)C3CCC(C)CC3)CC2)cs1 (stereo not drawn) | -8.684% |
| CCn1ncc2c1CN(C(=O)c1ccc3c(c1)OCO3)CC2COC (stereo not drawn) | 10.24% |
| CN(C)c1ncnc2c1CCN(c1cc(C(F)(F)F)ncn1)CC2 | -1.194% |
| CN1CC2(CCN(C(=O)c3cccnc3)CC2)c2cccc(F)c21.Cl | 104.8% |
| CCn1nc(C)c(CN(CCOC)C(=O)c2ccccc2N(C)C)c1C | -7.863% |
| Cc1cccc(CN2CCc3c(COCC(=O)N(C)C)nn(C)c3C2)n1.O=C(O)C(F)(F)F.O=C(O)C(F)(F)F | 1.951% |
| CC(C)Oc1cccc(CNC(=O)NC2(CO)CCCC2)c1 | 12.23% |
| O=C(O)c1ccc2[nH]cc(CN3CCCC3)c2c1 | 2.363% |

| SMILES | Percent Effect |
| --- | --- |
| CC(C)N(C)CCNC(=O)NCc1ccccc1-n1cccn1 | -1.809% |
| COc1ccc(S(=O)(=O)Cc2cc(C)on2)cc1 | 3.84% |
| CC(C)(C)Cc1nnc(NCc2cccc(C#N)c2)o1 | -57.27% |
| Fc1ccc(N2CCC3(CC2)CC(OCc2cccnc2)CO3)cc1.O=C(O)C(F)(F)F (stereo not drawn) | -13.34% |
| CN(C)C(=O)CN1CCN(C(=O)C2CSc3ccccc3O2)CC1 (stereo not drawn) | -6.188% |
| O=C(NCC1CC1)C12CC(CN1Cc1nccs1)C2 | -8.528% |
| Cn1c(=O)c2c(n3ncnc13)NC(=O)CC2c1cccc(F)c1 (stereo not drawn) | 120.7% |
| COc1ccc(OC)c(CNC(=O)N2CCC(n3cncn3)CC2)c1 | 67.1% |
| CCn1c(C)nnc1SCCNc1nc(C)nc2ncccc12 | -6.645% |
| CCn1cnnc1CNC(=O)CCC(=O)c1ccc2c(c1)OCCO2 | 5.212% |
| c1nc(NCC2(N3CCOCC3)CCSC2)c2sccc2n1 (stereo not drawn) | -18.02% |
| Cc1cccc2[nH]c(C3CCCN(Cc4ccccc4C(=O)O)C3)nc12 (stereo not drawn) | 94.13% |
| Cc1cnn(CCNCC(O)COc2cccc(C(F)(F)F)c2)c1 (stereo not drawn) | -5.996% |
| CCNC(=O)C1CCN(c2cc(-c3ccccc3)nc3ccnn23)C1 (stereo not drawn) | 11.77% |
| CCc1nc(CN2CCN(C(=O)COCc3ccccc3)CC2)no1 | 16.69% |
| CCOC1CC2(CCN(Cc3cnn(C)c3)CC2)c2ccc(C)cc21 (stereo not drawn) | -1.962% |
| O=C(NC1CCc2[nH]c(=O)ccc2C1)C1CCOCC1 (stereo not drawn) | -2.009% |
| CSc1ccc(OC(C)C(=O)Nc2cc[nH]n2)cc1 (stereo not drawn) | 1.482% |
| Cc1nn(C)c(C)c1S(=O)(=O)NCC(C)(O)c1ccc2c(c1)OCO2 (stereo not drawn) | 12.95% |
| COC1CCN(C(=O)c2c(Cl)c3ccccc3n2C)CC1 | -0.1607% |
| CCn1nnc2c1C(COCCN(C)C)CN(S(=O)(=O)CC)C2.O=C(O)C(F)(F)F (stereo not drawn) | -14.6% |
| COc1cc(C(=O)N2CCCC(n3cncn3)C2)ccc1C (stereo not drawn) | 123.7% |
| O=C(CCn1cccn1)N1CCN(CC(F)F)CC1 | 6.604% |
| COCCN1CCN(C(=O)C2CC=CC2)Cc2cccnc21 | -8.576% |
| O=C(c1cc(=O)n(-c2ccccc2)[nH]1)N1CCCC(c2ccn[nH]2)C1 (stereo not drawn) | 77.64% |
| COc1cc(Cl)ccc1CNC(=O)N1CCC(n2cncn2)CC1 | 88.5% |

| SMILES | Percent Effect |
| --- | --- |
| CC(C)NC(=O)CN(C1CC1)C(C)C1CC1 (stereo not drawn) | -3.628% |
| Cc1nn(C)c(C)c1C1COCCN1c1ncnc2sccc12 (stereo not drawn) | -13.78% |
| O=C(Cc1csc(-c2ccccc2F)n1)NCc1ccc(C(=O)O)cc1 | 91.75% |
| CS(=O)(=O)c1ccc(NC(=O)NCc2ccc(F)cc2)cn1 | 9.509% |
| CCCS(=O)(=O)c1ccc(N2CCN(Cc3ccccc3)CC2)nn1 | 5.683% |
| CC(C)c1cc(C(=O)NCC2(C(N)=O)CCOCC2)nn1C(C)(C)C | -12.39% |
| CC(=O)NCCC(=O)NC1(c2ccc(Cl)c(Cl)c2)CC1 | 3.477% |
| Cc1cnc2c(S(=O)(=O)NCC3CCS(=O)(=O)C3)cccc2c1 (stereo not drawn) | -2.686% |
| COCc1cnc2n1CCN(C(=O)c1ccc3ccccc3n1)C2C.O=C(O)C(F)(F)F (stereo not drawn) | -39.11% |
| CN(C(=O)CSc1ncc[nH]1)c1ccccc1 | 93.6% |
| Cc1cccc(CNCc2c(C)nn(C)c2N2CCOCC2)n1 | -8.764% |
| Cc1cc(CN(C)CC2CCCCC2)no1 | -1.2% |
| CC(NC(=O)c1cccc(CCC(C)(C)O)c1)c1nnc(N)s1 (stereo not drawn) | -8.452% |
| Cc1ccc(-c2nc(CN(Cc3ccco3)C3CCS(=O)(=O)C3)cs2)o1 (stereo not drawn) | 9.055% |
| c1ccc(CCCN2CCOC(Cn3cccn3)C2)cc1 (stereo not drawn) | 128.6% |
| O=C(c1cccc(S(=O)(=O)NCCCc2ccco2)c1)N1CCOCC1 | 28.12% |
| CCCc1n[nH]c(C2CN(C(=O)c3ccnc(C4CC4)n3)CCO2)n1 (stereo not drawn) | 146% |
| COCC1CN(Cc2cc(C)on2)Cc2cn(CC3CC3)nc21 (stereo not drawn) | -5.451% |
| CC(C)c1nccn1-c1cncc(C2CCCN(C3CCCCC3)C2)n1 (stereo not drawn) | 98.48% |
| COc1c(CNCc2ccc(CS(C)(=O)=O)cc2)c(C)nn1C | 148.4% |
| CCOCCC(=O)N1CC(=O)Nc2cc(Br)ccc21 | 10.79% |
| C=C(C)COc1ccccc1C(=O)N1CCC2(CC1)CN(C)CCN2C | 12.34% |
| O=C(O)C(F)(F)F.c1cnc(N2CCO[C@H]3CN(Cc4csnn4)C[C@H]32)cn1 | 6.84% |
| Cc1ccc(-c2nnc(C(C)N3CCn4c(C)nnc4C3)o2)cc1 (stereo not drawn) | 7.305% |
| CCNC(=O)[C@@H]1C[C@H](n2cc(CC3CCCCC3)nn2)CN1 | 16.21% |
| O=C(O)C(F)(F)F.O=C1CCCN1Cc1ncn2c1CN(C(=O)N1CCCC1)CCC2 | 106.2% |

| SMILES | Percent Effect |
| --- | --- |
| Cc1ccc(-c2noc(C(C)(C)NS(C)(=O)=O)n2)cc1F | 124.7% |
| CC(C)Oc1cccc(CN(C)C(=O)Cc2ccon2)c1 | 7.051% |
| CC(C)OCCN1CCC(Nc2nccnc2C#N)CC1 | 120.8% |
| Cc1ccc2nc(C3CCN(CCO)CC3)nn2c1 | -22.16% |
| Cc1nnc(N2C[C@H](Oc3ccccn3)[C@H]3OCCC[C@H]32)s1.O=C(O)C(F)(F)F.O=C(O)C(F)(F)F | -4.759% |
| O=C(NC1CCCNC1=O)c1ccc2nc(-c3ccc(F)cc3)cn2c1 (stereo not drawn) | -16.52% |
| Cn1cc(S(=O)(=O)N2CCC(OCCCc3ccccc3)C2)cn1 (stereo not drawn) | -5.129% |
| O=C(c1cn(-c2ccc(C(F)(F)F)cn2)nn1)N1CCCCCC1 | -5.295% |
| O=C(NCCNc1ncccn1)C1CCN(C(=O)NC2CC2)CC1 | 95.19% |
| CCN(CCc1nccs1)C(=O)c1ccco1 | -4.795% |
| COc1cc(N2CC[C@@H](OC)[C@@H]2Cc2cnn(C)c2)ncn1 | 110.7% |
| Cn1ccnc1CC1CCCN(C(=O)Cc2ccccc2)C1 (stereo not drawn) | 107.6% |
| CC1=N[C@@]2(CC[C@@H]3CN(Cc4ccccc4F)C[C@@H]32)C(=O)N1C | 100.6% |
| CCCS(=O)(=O)N1CCC2(CCC(=O)N(CCc3ccccc3)C2)CC1 | 19.11% |
| COCCN1CCC(CNC(=O)C2(c3ccccc3)CCOCC2)C1 (stereo not drawn) | 84.82% |
| O=C(NCCc1cccnc1)C1CCCN(Cc2ccco2)C1 (stereo not drawn) | -20.69% |
| CSc1ccc(NCC(=O)NCC(=O)N2CCCC2)cc1F | -3.658% |
| Cc1nn(C)c(N2CCOCC2)c1CNC1CCc2ccccc2C1 (stereo not drawn) | -5.455% |
| CC(C)c1nnc2n1CCN(C(=O)c1cccc(C(F)(F)F)c1)C2 | -7.984% |
| COc1ncc(NS(=O)(=O)c2ccc(F)cc2F)cn1 | 7.047% |
| CC(C)CS(=O)(=O)CCNc1ncccn1 | -11.8% |
| OC(CN1CCC(c2ccn[nH]2)CC1)c1cccc(F)c1 (stereo not drawn) | -8.538% |
| O=C(O)C(F)(F)F.c1ccc(OC2COC3(CCN(Cc4ccccn4)CC3)C2)cc1 (stereo not drawn) | -3.872% |
| Cc1nc(C)n(CCNC(=O)C(C)n2ccnc2C(C)C)n1 (stereo not drawn) | -3.784% |
| CCN1CCn2c(C)cnc2C12CCN(C(=O)c1ccco1)CC2.O=C(O)C(F)(F)F.O=C(O)C(F)(F)F | 97.51% |
